Assay [1] concerns the target Lysosomal acid glucosylceramidase (Homo sapiens) (UniProt P04062). The assay can be described thus: Glucocerebrosidase-p2 (AID 348; in the data active = potency below about 10 µM; also: potency is read from the fitted curve at half-maximal effect). The note with it: purified GBA, blue fluorogenic substrate, 40 min. In a few lines:
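Normal human glucocerebrosidase (0.2 nM) with blue fluorogenic substrate (80 uM final) in citrate/phosphate pH 5.9 with 10mM sodium taurocholate, 0.01% tween-20; 40 min RT, NaOH/glycine stop; fluorescence Ex 365/Em 440; AC50 from a titration from 0.6 nM upwards.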

A short description of assay [2]: AP1 Signaling Pathway (AID 357).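 Also: ME-180 reporter cells stimulated with EGF at its EC50 level; % is scaled to controls: 0 for no effect and ±100 for the full control effect.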 The settings on record: ME-180 AP-1-bla reporter, EGF-induced, beta-lactamase ratio, 5 h; at 7.69 µM (top of the series) unless noted. The method in brief:
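Modulation of EGF-driven AP-1 transcription was assessed with a beta-lactamase reporter in ME-180 cells. Compound and EC50 EGF were co-incubated 5 hours at 37 °C before 2.5-hour CCF4 loading at room temperature and dual-emission reading.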

Assay [3] concerns the target Cytochrome P450 1A2 (Homo sapiens) (UniProt P05177). The assay can be described thus: p450-cyp1a2 (AID 410; calls by dose curve; also: potency is read from the fitted curve at half-maximal effect;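 as to activity change, negative = inhibition: -100% = full effect of reference inhibitor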). The note with it: recombinant CYP1A2, luciferin-ME demethylation, luminescence; series mostly up to 57 µM. The method in brief:
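Luminescent demethylation readout: Luciferin-ME (100uM, equal to Km) turned over by 20nM CYP1A2 for 60 min at room temperature after NADPH regeneration addition, following 10 min compound preincubation. Normalization used 57 uM furafylline as full inhibition.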

Assay [4] is described as follows: NFAT Signaling Pathway (AID 444).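 Also: carbachol stimulus at about its EC50 of 1 µM final; % is scaled to controls: 0 for no effect and ±100 for the full control effect.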 The settings on record: Jurkat NFAT-bla M1, carbachol, beta-lactamase ratio, 5 h; at 7.69 µM (top of the series) unless noted. In a few lines: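 Read-out: CCF4 FRET ratio (460 nm/530 nm) after 1 h RT dye loading, used for %activity and AC50 from titration series. Cells: Jurkat NFAT-β-lactamase/M1 line, treated with compound plus 1 uM carbachol for 5 h, 37 °C.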

The nature of assay [5]: Stat Signaling Pathway (AID 446).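 Also: ME-180 cervical cancer cells given 40 pM IL-6 alongside compound; SIE-controlled beta-lactamase reporter measured as 460/530 nm FRET emission ratio; % is scaled to controls: 0 for no effect and ±100 for the full control effect.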 The note with it: ME-180 SIE beta-lactamase reporter, IL-6 stimulated, 5 h; at 7.69 µM (top of the series) unless noted. In a few lines:
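Overnight-plated ME-180 cells bearing a STAT Inducible Element beta-lactamase reporter; 5 h co-exposure to compound and 40 pM IL-6; values normalized to 300 pM IL-6 and 125 nM JAK inhibitor controls.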

For assay [6], the target named is Glucocorticoid receptor (Homo sapiens) (UniProt P04150). The assay can be described thus: GR-GFP Redistribution (AID 450;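 active = compounds whose dose series gives a full or clear partial fitted curve of increased nuclear translocation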; also: potency is read from the fitted curve at half-maximal effect). The settings on record: U2OS GR-GFP nuclear translocation, laser cytometry, 2 h.
Assay [7] shares this target. The assay can be described thus: GR-EFC Redistribution (AID 451; calls by dose curve; also: potency is read from the fitted curve at half-maximal effect). The note with it: CHO-K1 GR-EFC translocation, beta-gal luminescence, 2 h. The method in brief:
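Translocation of GR-ED fusion to nuclear EA restores b-gal, read by luminescence after 1 h room-temperature detection. Engineered CHO-K1 biosensor cells, 1,000/well, exposed 2 h at 37 C to titrations up to 46 uM final.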

In assay [8] the target is Mitogen-activated protein kinase 10 (Mus musculus) (UniProt Q61831). The assay can be described thus: JNK3 AlphaScreen Assay (AID 530).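 Also: kinase came from lysate of stimulated human HepG2 cells; signal reports phosphorylation of biotinylated GST-cJun 1-79 at Ser73 with 10 µM ATP; % is scaled to controls: 0 for no effect and ±100 for the full control effect.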 The settings on record: JNK3 lysate, c-Jun phosphorylation; series mostly up to 57.1 µM. The method in brief: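 qHTS titrations with 15 min compound pre-incubation before adding ATP (10 uM final). Read-out: AlphaScreen of Ser73-phosphorylated biotin-GST-cJun using HepG2 lysate JNK3 activated by IL-1β and TNFα.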

The target in assay [9] is 3',5'-cyclic-AMP phosphodiesterase 4B (Homo sapiens) (UniProt Q07343). The assay can be described thus: qHTS Assay for Inhibitors of PDE-IV (AID 607; active = well fitted activation curve with a large enough effect in the main read-out, with a control signal flat, not every such curve was filed as active; also: % of control where 0% means no effect). The note with it: HEK293 ACTOne CNG channel cells, membrane potential fluorescence; series mostly up to 22.9 µM. The method in brief:
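Live HEK293 cells with a modified cyclic nucleotide-gated (CNG) channel report intracellular cAMP via membrane-potential dye fluorescence (ex 535/em 590 nm). Endogenous PDE-IV was targeted. Compounds were tested at up to 22.9 uM final; RO 20-1724 100 uM served as control.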

Assay [10] can be described thus: qHTS Assay for Identification of Small Molecule Agonists for Hypoxia Response Element Signaling Pathway (AID 914; active = well fitted activation curve with a large enough effect in the signal ratio, with a control signal flat, not every such curve was filed as active; the % refers to the signal ratio; also: % of control where 0% means no effect). The note with it: ME-180 (cervical carcinoma) HRE-bla reporter, beta-lactamase ratio, CoCl2, 17 h; activation: hits give high values. In a few lines: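 HRE-bla ME-180 cells with beta-lactamase reporter under hypoxia response element, compounds with EC50 CoCl2 for 17 hours at 37 C. CCF4 substrate, 460nm/530nm emission ratio gave %Activity; AC50 from titration series.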

Assay [11] can be described thus: Primary qHTS for small molecule stabilizers of the endoplasmic reticulum resident proteome: Secreted ER Calcium Modulated Protein (SERCaMP) assay (AID 1508630; active = well fitted curve in the direction sought with a large enough effect; an effect the other way counts as inactive or inconclusive; also: % is scaled to controls: 0 for no effect and ±100 for the full control effect). The settings on record: SH-SY5Y GLuc-SERCaMP (Gaussia luciferase released on ER calcium loss) secretion, thapsigargin, luminescence; series mostly up to 38.4 µM. In a few lines:
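The SH-SY5Y reporter protocol was run at 3 concentrations up to 38.3 uM (primary) or 11 concentrations (follow-up): 16 h compound, 100 nM thapsigargin for 4 h, then extracellular luciferase luminescence.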

The target in assay [12] is Cytochrome P450 3A4 (Homo sapiens) (UniProt P08684). The assay can be described thus: qHTS Assay for Activators of Cytochrome P450 3A4 (AID 885; active = well fitted curve in the direction sought with a large enough effect; an effect the other way counts as inactive or inconclusive; also: nearly all actives have a fitted effect of over 65% in size). The note with it: recombinant CYP3A4, Luciferin-PPXE luminescence, 60 min; series mostly up to 57.1 µM. The method in brief:
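Using 20nM recombinant human CYP3A4 in potassium phosphate (200mM), substrate Luciferin-PPXE at 25uM, luminescent luciferin detection followed a 60-min RT NADPH reaction; data scaled to 57 uM ketoconazole.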

Assay [13] shares this target. The assay can be described thus: qHTS Assay for Inhibitors and Substrates of Cytochrome P450 3A4 (AID 884; active = well fitted curve in the direction sought with a large enough effect; an effect the other way counts as inactive or inconclusive; also: % is scaled to controls: 0 for no effect and ±100 for the full control effect; nearly all actives have a fitted effect of over 50% in size). The settings on record: recombinant CYP3A4, Luciferin-PPXE luminescence; series mostly up to 57.1 µM. In a few lines: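 Luminescent readout of luciferin produced by CYP3A4 (20 nM) dealkylation of Luciferin-PPXE, 25 uM (its KM). NADPH-driven reaction ran 60 min at RT after 10 min compound preincubation; data scaled to 57 uM ketoconazole as 100% inhibition.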

A number with no mark means an inactive call. Inconclusive results are not listed. Active and inactive are the calls of the source. Unless noted, calls follow the shape of the dose curve; as a rule, active = well fitted curve in either direction with a large enough effect (not every such curve was filed as active); inconclusive = small, poorly fitted or top-dose-only effect, or another doubt; inactive = flat fitted curve, though single readings scatter.

Sequence of Cytochrome P450 1A2 (Homo sapiens) (P05177 whole entry, looked up): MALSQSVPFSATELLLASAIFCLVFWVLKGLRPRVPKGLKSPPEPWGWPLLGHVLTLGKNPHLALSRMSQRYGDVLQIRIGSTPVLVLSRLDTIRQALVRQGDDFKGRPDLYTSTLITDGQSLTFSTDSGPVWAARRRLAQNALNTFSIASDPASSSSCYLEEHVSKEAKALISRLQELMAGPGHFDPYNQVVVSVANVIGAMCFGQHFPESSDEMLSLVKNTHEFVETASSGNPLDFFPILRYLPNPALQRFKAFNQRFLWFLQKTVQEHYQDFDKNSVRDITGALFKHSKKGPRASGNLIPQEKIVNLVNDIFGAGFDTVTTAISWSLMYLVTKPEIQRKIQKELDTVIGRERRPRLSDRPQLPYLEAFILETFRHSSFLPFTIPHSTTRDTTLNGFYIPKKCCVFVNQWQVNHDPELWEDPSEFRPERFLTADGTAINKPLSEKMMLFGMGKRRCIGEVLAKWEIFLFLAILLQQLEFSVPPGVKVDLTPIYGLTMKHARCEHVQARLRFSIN
Sequence of Glucocorticoid receptor (Homo sapiens) (P04150 whole entry, looked up): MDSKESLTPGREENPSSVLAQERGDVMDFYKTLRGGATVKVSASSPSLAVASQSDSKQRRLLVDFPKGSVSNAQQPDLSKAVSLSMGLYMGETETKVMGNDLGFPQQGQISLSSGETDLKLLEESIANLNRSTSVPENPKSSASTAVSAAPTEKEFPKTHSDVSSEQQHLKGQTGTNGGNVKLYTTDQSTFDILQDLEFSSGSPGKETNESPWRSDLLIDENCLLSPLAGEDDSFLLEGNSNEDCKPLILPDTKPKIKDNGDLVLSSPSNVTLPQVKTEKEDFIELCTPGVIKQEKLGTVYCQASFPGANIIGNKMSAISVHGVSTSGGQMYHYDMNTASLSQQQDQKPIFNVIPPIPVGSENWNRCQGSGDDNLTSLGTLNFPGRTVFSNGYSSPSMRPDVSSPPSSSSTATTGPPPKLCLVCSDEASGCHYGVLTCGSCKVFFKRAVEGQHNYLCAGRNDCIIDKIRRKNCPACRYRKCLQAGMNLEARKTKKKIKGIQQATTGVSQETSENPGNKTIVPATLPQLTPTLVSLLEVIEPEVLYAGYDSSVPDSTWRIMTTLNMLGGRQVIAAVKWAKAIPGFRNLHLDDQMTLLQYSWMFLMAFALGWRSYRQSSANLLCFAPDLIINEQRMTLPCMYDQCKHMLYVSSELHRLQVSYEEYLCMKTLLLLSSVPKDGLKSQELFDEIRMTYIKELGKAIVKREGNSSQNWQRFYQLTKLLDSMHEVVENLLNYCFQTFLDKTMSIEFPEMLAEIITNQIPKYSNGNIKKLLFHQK
Sequence of Lysosomal acid glucosylceramidase (Homo sapiens) (P04062 whole entry, looked up): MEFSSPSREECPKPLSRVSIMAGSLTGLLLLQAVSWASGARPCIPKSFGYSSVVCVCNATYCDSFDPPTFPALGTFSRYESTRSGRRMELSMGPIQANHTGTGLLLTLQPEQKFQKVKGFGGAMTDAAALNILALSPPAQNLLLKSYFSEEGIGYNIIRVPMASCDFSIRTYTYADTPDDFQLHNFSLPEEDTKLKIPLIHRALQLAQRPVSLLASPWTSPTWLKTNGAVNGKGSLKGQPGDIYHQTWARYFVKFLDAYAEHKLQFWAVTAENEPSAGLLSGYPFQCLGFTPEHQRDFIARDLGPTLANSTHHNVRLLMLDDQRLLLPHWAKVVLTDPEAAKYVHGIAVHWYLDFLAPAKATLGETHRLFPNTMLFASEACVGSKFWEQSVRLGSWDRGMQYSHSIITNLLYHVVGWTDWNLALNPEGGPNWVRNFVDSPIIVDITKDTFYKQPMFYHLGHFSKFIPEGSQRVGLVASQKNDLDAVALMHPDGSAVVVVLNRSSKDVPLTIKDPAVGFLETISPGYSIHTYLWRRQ
Sequence of 3',5'-cyclic-AMP phosphodiesterase 4B (Homo sapiens) (Q07343 whole entry, looked up): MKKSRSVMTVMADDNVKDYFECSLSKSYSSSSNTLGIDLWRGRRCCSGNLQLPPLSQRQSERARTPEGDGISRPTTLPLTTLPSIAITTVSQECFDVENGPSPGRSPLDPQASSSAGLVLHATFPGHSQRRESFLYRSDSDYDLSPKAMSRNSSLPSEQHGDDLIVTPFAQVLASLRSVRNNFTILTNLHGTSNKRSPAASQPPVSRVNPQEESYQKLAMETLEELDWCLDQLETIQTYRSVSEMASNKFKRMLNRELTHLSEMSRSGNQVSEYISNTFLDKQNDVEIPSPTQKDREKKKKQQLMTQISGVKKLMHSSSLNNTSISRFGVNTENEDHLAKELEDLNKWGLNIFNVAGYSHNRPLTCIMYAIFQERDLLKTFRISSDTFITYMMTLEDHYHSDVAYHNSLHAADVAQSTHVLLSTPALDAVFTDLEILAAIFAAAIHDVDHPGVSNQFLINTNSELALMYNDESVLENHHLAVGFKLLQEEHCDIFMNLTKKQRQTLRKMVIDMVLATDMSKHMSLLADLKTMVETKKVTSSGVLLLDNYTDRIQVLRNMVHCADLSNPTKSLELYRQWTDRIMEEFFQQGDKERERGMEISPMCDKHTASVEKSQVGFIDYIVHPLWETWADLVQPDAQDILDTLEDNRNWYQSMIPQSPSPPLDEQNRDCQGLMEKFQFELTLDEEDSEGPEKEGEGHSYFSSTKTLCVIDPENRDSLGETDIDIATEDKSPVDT
Sequence of Cytochrome P450 3A4 (Homo sapiens) (P08684 whole entry, looked up): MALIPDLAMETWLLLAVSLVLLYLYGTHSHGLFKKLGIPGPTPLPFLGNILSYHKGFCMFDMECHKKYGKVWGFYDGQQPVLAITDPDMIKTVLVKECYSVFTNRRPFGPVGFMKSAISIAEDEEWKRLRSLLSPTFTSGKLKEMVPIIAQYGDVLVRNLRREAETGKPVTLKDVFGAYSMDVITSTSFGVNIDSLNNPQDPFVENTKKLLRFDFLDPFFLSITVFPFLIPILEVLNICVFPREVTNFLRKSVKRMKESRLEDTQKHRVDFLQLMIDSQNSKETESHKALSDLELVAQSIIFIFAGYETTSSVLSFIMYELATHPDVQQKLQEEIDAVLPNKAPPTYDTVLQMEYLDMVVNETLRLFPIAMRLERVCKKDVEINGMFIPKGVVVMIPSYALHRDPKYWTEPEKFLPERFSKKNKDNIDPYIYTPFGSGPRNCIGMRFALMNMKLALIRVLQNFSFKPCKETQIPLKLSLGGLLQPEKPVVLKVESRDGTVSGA

Regarding `COc1ncc2nc(CCc3ccccc3)c(=O)n(CCC#N)c2n1`, the Potency in assay [1] is > 11.4 µM; in assay [3] it was 15.8 µM (active); in assay [6] it was > 9.22 µM; in assay [7], > 46 µM. For the same compound, the activity change, negative = inhibition in assay [2] is -1.07%; in [4] it was -10.8%. Also, the activity, negative = inhibition in [5] was -4.61%. Further, the Potency entry in [8] and in assay [9] was “inactive” each time. For the same compound, in assay [10], the activation is -14.7%. Besides, the outcome in assay [11] was inactive.
On to `O=c1c(-c2cccc(F)c2)nc2cncnc2n1-c1ccccc1`, for which the Potency is > 11.4 µM in assay [1], 10 µM (active) in [3], > 9.22 µM in assay [6] and > 46 µM in [7]. Moreover, the activity change, negative = inhibition in assay [2] is -10.3%; in assay [4], -2.26%. Also, in assay [5], the activity, negative = inhibition was -2.29%. The Potency entry in assay [8] and in assay [12] was “inactive” each time. In addition, in assay [11], the outcome was inactive.
For `Cc1nc2cnc(N(C)C)nc2n(C)c1=O`, the Potency in assay [1] was > 11.4 µM; in assay [3] it was 3.98 µM (active); in assay [6] it was > 9.22 µM; in assay [7], > 46 µM. Moreover, the activity change, negative = inhibition in assay [2] was -9.37%; in [4] it was -9.43%. Moreover, the activity, negative = inhibition in assay [5] is 0.339%. For the same compound, the Potency result in assay [8], in [9] and in assay [12] was “inactive” throughout. Moreover, the result in assay [11] was inactive.
As for `COc1ccc(-n2c(=O)c(C)nc3cnc(N(C)C)nc32)cc1`, the Potency in assay [1] was > 11.4 µM; in [3] it was 6.31 µM (active); in assay [6], > 9.22 µM; in assay [7], > 46 µM. Moreover, the results for the activity change, negative = inhibition in [2] and in assay [4] were -8.91% and 5.39%, respectively. Further, the activity, negative = inhibition in assay [5] was -5.54%. Besides, the Potency entry in [8], in assay [9] and in [12] was “inactive” each time. Also, the result in assay [11] was inactive.
For `COc1ccc(Oc2ncc3nc(-c4ccc(Cl)cc4)c(=O)n(C)c3n2)cc1`, the Potency in [1] was > 11.4 µM; in [3], 0.631 µM (active); in assay [6], > 9.22 µM; in [7], > 46 µM. Besides, the figures for the activity change, negative = inhibition in assay [2] and in assay [4] were -22.1% and -2.12%, respectively. Besides, the activity, negative = inhibition in [5] was -5.79%. Further, the Potency result in assay [8], in assay [9] and in assay [12] was “inactive” each time. In assay [11], the result was inactive.
Turning to `COc1ccc(Oc2ncc3nc(C)c(=O)n(C)c3n2)cc1`, the Potency in assay [1] was > 11.4 µM; in [3], 12.6 µM (active); in [6], > 9.22 µM; in [7], > 46 µM. The activity change, negative = inhibition in [2] was 14.2%; in [4] it was -1.39%. For the same compound, the activity, negative = inhibition in [5] is -6.21%. For the same compound, the Potency entry in assay [8], in assay [9] and in [12] was “inactive” throughout. The result in assay [11] was inactive.
`Cn1cccc1C(=O)N1CCC2(CC1)CCN(c1ncccn1)CC2`: the Potency in assay [1] is > 11.4 µM; in assay [7] it was > 46 µM. In addition, the figures for the activity change, negative = inhibition in assay [2] and in assay [4] were 0.908% and 5.08%, respectively. For the same compound, the Potency entry in assay [3], in [8], in [9] and in [13] was “inactive” throughout. Further, the activity, negative = inhibition in [5] was -4.72%. The outcome in [11] was inactive.
